Source: PubChem BioAssay
Most compounds without a hit are left out; they make up all but 3.1% or so of the library.
TrxR1 inh: qHTS Assay for Inhibitors of Mammalian Selenoprotein Thioredoxin Reductase 1 (TrxR1): qHTS; Potency, µM (doses to about 114 µM), hits mostly inhibitors; Thioredoxin reductase 1, cytoplasmic (Rattus norvegicus), O89049; 390,000 compounds, 1% hits; recombinant rTrxR1, NADPH fluorescence consumption, selenite substrate; AID 588453, 2011; note: nearly all actives have a fitted effect of over 65% in size
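Rat TrxR1 (90 nM in the dispensed reagent) was pre-reduced with 400 uM NADPH for 5 min at room temperature, then incubated with compound for 15 min. After 400 uM selenite was added, NADPH fluorescence (Ex 340/Em 450 nm) was followed for 8 min.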
IDH1 R132H inh: qHTS for Inhibitors of mutant isocitrate dehydrogenase 1 (IDH1): qHTS | IDH1-R132H enzyme, NADPH consumption, diaphorase/resazurin fluorescence | Potency, µM (series often up to 76.6 µM), hits mostly inhibitors | 390,000 compounds, 0.093% hits; note: nearly all actives have a fitted effect of over 65% in size
Target sequence (O75874 whole entry R132H, stated change not applied): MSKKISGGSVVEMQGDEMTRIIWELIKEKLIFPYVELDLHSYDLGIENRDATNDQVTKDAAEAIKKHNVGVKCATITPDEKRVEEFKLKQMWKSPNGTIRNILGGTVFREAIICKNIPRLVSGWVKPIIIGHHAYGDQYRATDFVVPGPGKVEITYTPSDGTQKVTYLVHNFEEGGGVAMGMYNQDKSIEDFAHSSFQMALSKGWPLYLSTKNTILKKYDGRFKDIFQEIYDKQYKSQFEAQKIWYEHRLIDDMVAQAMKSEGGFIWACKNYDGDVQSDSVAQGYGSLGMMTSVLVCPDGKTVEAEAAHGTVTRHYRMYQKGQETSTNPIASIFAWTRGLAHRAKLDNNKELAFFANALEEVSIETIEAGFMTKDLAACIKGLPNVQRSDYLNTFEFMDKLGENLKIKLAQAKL
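IDH1-R132H (0.5 ug/mL dispensed) in pH 7.5 Tris buffer was preincubated 30 min with compound, then given a substrate mix of 0.016 mM NADPH and 2 mM alpha-KG for 80 min at room temperature; remaining NADPH was read by diaphorase/resazurin fluorescence.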
Nrf2 inh: Nrf2 qHTS screen for inhibitors; A549 ARE-Fluc reporter, luciferase luminescence, 18-24 h; Potency, µM (highest dose often 46 µM), actives largely listed as inhibitors; 360,000 compounds, 2.1% hits; AID 504444, 2011; note: nearly all actives have a fitted effect of over 60% in size
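A549 ARE_Fluc cells, 5000/well, 5% FBS OPTI-MEM; compounds in dose-response, 18-24 h at 37 °C/5% CO2; CellTiter-Fluor viability read (Ex 405/Em 525), then BugLite luciferase luminescence = Nrf2 activity.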
A549 viability: Nrf2 qHTS screen for inhibitors: counterscreen for cytotoxicity; A549 ARE-Fluc cells, CellTiter-Fluor viability, 18-24 h; Potency, µM (titrated, usually from 46 µM), most hits filed as inhibitors; 390,000 compounds, 0.16% hits
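A549 ARE_Fluc cells in 5% FBS OPTI-MEM were exposed to compounds in concentration-response for 18-24 h at 37 deg C. Viability was read by CellTiter-Fluor fluorescence (Ex 405/Em 525) after 30 min, before the luciferase read.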
Mito fusion yeast: qHTS Assay for Small Molecule Inhibitors of Mitochondrial Division or Activators of Mitochondrial Fusion. S. cerevisiae fusion-defective mutant growth rescue, CellTiterGlo 48 h. Potency, µM (top dose mostly 46.1 µM), actives largely listed as activators. 320,000 compounds, 0.23% hits. AID 485298, 2010; note: nearly all actives have a fitted effect of over 45% in size
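Read-out: ATP-based luminescence (CellTiterGlo, 10 min ambient) reporting growth of fusion-defective ts yeast after 48 hours at 37C on glycerol/ethanol YPEG medium in the presence of compound.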
TrxR1 substrate: qHTS Assay for Substrates of Mammalian Selenoprotein Thioredoxin Reductase 1 (TrxR1): qHTS | Potency, µM (series often up to 114 µM) | purified TrxR1 substrate turnover, NADPH consumption readout | AID 588456, 2011 | 390,000 compounds, 0.01% hits; note: nearly all actives have a fitted effect of over 50% in size
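Rat TrxR1, dispensed at 90 nM, was prereduced with 400 uM NADPH (final) for 5 min at ~22 deg C, then incubated with compound 15 min before 400 uM selenite. A first-read NADPH fluorescence drop versus no-compound background flagged substrates.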
Of the large screens only hits and unclear results are named; the others gave an inactive call. Calls come from the whole dose curve; as a rule, active = well fitted curve in the direction sought with a large enough effect; inconclusive = small, poorly fitted or top-dose-only effect, or another doubt; inactive = no such curve, though single readings can be large; an effect the other way counts as inactive or inconclusive.

CC(=O)Nc1ccc(S(=O)(=O)NCCSCc2c(Cl)cccc2Cl)cc1	Nrf2 inh 14.6µM
COc1ccccc1C(=O)NCCn1cc(SCC(=O)Nc2ccccc2F)c2ccccc21	Nrf2 inh 23.1µM (no result: Mito fusion yeast)
COC(=O)c1c(NC(NC(=O)C(C)(C)C)C(Cl)(Cl)Cl)sc2c1CCC2 (centres undefined)	TrxR1 inh inconclusive, Nrf2 inh inconclusive
Cc1cc(-c2ccc(C)c(S(=O)(=O)Nc3cccc(C#N)c3)c2)on1	Nrf2 inh 7.3µM (no result: Mito fusion yeast)
O=c1cc(/C=C/c2ccc([N+](=O)[O-])cc2)c2ccccc2[nH]1	none (no result: IDH1 R132H inh, Nrf2 inh, A549 viability, Mito fusion yeast)
Cc1nc2ccccc2c2oc(C(=O)Nc3ccc4c(c3)OCCO4)cc12	Nrf2 inh 23.1µM
Cn1cc(S(=O)(=O)N2CCCCCC2)cc1C(=O)Nc1ccccc1F	none (no result: Nrf2 inh, Mito fusion yeast)
COc1ccc(-c2nc(CS(=O)CC(=O)NC3CCCCC3)c(C)o2)cc1 (centres undefined)	none
COCCCn1c(CCC(=O)O)ccc1-c1cccs1	TrxR1 inh inconclusive
CCc1ccc(NS(=O)(=O)c2ccc3[nH]c(=O)[nH]c3c2)cc1	none
O=[N+]([O-])c1ccc(N2CCN(C(=S)Nc3ccc(F)cc3F)CC2)cc1	Nrf2 inh 23.1µM, A549 viability inconclusive
Fc1ccccc1-c1nnc2n1N=C(c1ccc(OC(F)F)c(OCC3CC3)c1)CS2	none (no result: IDH1 R132H inh, Mito fusion yeast)
Cc1ccc(C(c2sc3nc(-c4ccco4)nn3c2O)N2CCOCC2)cc1 (centres undefined)	none (no result: Nrf2 inh, Mito fusion yeast)
CS(=O)(=O)Nc1cccc(-c2cn3c(n2)SCC3)c1	TrxR1 inh 31.6µM, A549 viability inconclusive
CCCCCCn1c(N2CCN(c3ccccc3)CC2)nc2c1c(=O)[nH]c(=O)n2C	Nrf2 inh 20.6µM, A549 viability inconclusive, Mito fusion yeast inconclusive
CC1=C(C(=O)OCC2CCCO2)C(c2cccc(C(F)(F)F)c2)C2=C(CC(c3ccco3)CC2=O)N1 (centres undefined)	TrxR1 inh inconclusive, Nrf2 inh 23µM, A549 viability inconclusive
CC(=O)N/C(=C/c1ccccc1)c1ccncc1	none (no result: IDH1 R132H inh, Nrf2 inh, A549 viability, Mito fusion yeast)
COc1cc2c(cc1OC)-c1cc(Nc3ccc(N(C)C)cc3)nc(=O)n1CC2	Nrf2 inh inconclusive
CCCNC(=O)C1CCC(Cn2c(=O)c3sccc3n(CC(=O)N(CC)CC)c2=O)CC1 (centres undefined)	Nrf2 inh inconclusive (no result: Mito fusion yeast)
COC(=O)c1ccc(C(C2C(=O)CC(C)(C)CC2=O)C2C(=O)CC(C)(C)CC2=O)cc1	none
COC(=O)c1ccccc1NC(=O)CN1C(=O)COc2ccc(Cl)cc21	none (no result: Mito fusion yeast)
COc1cc2c(cc1OC)/C(=C/C(=O)N1CCOCC1)NC(C)(C)C2	none (no result: Nrf2 inh)
CCOC(=O)c1c(Nc2ccc(OCC)cc2)nnc(-c2ccccc2)c1-c1ccccc1	Nrf2 inh inconclusive (no result: Mito fusion yeast)
O=C(NC1CCCc2ccccc21)c1cn2ccccc2n1 (centres undefined)	none
Cc1nc(N2CCCCC2)c2c(C)c(C(=O)Nc3cccc(C(F)(F)F)c3)sc2n1	Nrf2 inh 23µM
Cc1ccc(N2C(=O)C3C4C=CC(CNC(=S)Nc5ccc(F)cc5)(O4)C3C2=O)cc1 (centres undefined)	TrxR1 inh 16µM
O=C(C1CCCN(S(=O)(=O)c2cccc3nsnc23)C1)N1CCc2ccccc2C1 (centres undefined)	Nrf2 inh 15µM
Cc1cccc(NC(=O)c2nc[nH]c2C(=O)NCCCCCNC(=O)OC(C)(C)C)c1	Nrf2 inh 21µM, A549 viability inconclusive
CCN1C(=O)/C(=C/c2ccc(C)o2)N(C)C1=S	TrxR1 inh 32µM
Cc1cccc(C)c1Nc1c(-c2ccsc2)nc2ccccn12	Nrf2 inh 18µM (no result: Mito fusion yeast)
CCCCCCCCCCCCCCCC[n+]1ccc(/C=N/O)cc1	TrxR1 inh inconclusive, Nrf2 inh 16µM
CSc1cccc(NC(=O)C2CCCN(c3ncnc4c3nc3n4CCCCC3)C2)c1 (centres undefined)	Nrf2 inh 18.4µM
Nc1nc2ncn(COCCO)c2c(=O)[nH]1	none (no result: IDH1 R132H inh, Nrf2 inh, A549 viability, Mito fusion yeast)
